Only some compounds are listed: those with a hit (about 2.5% of all), similar ones and a draw of the others.
OPRK1 antag MB: antagonists of human kappa opioid receptor OPRK1, Maybridge library | Kappa-type opioid receptor (Homo sapiens), P41145 | OPRK1 cells, antagonist mode, fluorescence readout | inhibition, % at 9 µM | actives 0.4% (n = 16,000) | AID 652031, 2013; in the data active = inhibition above about 50%
Luminol counter: counter-screen for Nox1 inhibitors: inhibitors of luminol chemiluminescence; HRP/luminol/H2O2 chemiluminescence counterscreen; inhibition, % at 6.7 µM; actives 0.4% (n = 16,000); note: reference of the scale not given here
PME-1 Maybr inh: inhibitors of human PME-1 in Maybridge library; Protein phosphatase methylesterase 1 (Homo sapiens), Q9Y570; recombinant PME-1, FP-Rh probe fluorescence polarization; inhibition, % at 9 µM; actives 0.5% (n = 16,000); AID 2291, 2010; in the data active = inhibition above about 30%
Nox1 inhibitor: inhibitors of human NADPH oxidase 1 (Nox1); HT29 cells, luminol chemiluminescence ROS; actives 0.81% (n = 16,000); Q9Y5S8; inhibition, % at 6.7 µM
Target sequence (Q9Y5S8 whole entry, looked up): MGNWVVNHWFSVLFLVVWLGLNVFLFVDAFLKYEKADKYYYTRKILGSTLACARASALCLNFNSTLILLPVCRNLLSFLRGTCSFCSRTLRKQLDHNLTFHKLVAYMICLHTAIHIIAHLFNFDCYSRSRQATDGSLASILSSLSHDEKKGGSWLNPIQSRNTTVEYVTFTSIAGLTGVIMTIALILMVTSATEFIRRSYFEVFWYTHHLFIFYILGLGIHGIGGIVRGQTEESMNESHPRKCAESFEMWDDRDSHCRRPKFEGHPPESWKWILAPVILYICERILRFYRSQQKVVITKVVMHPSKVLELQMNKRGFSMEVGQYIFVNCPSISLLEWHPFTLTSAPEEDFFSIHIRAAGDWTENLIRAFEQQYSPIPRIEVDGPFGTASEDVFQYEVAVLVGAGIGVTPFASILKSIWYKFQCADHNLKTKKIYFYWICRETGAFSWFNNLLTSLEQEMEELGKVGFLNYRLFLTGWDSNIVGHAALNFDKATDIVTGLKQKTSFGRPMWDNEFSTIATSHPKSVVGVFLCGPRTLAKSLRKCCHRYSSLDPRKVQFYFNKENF
NOTCH agonist: agonists of NOTCH signaling. NOTCH signaling luciferase reporter cells, luminescence. AID 434982, 2010. actives 0.4% (n = 15,000). activation, % at 2.5 µM; in the data active = activation above about 2.2%
Numbers without * were called inactive; . = no result given. Cut-off read from the data, not from the text of the source, unless noted: active = inhibition above about 75%; inactive = the rest.

SMILES	OPRK1 antag MB	Luminol counter	PME-1 Maybr inh	Nox1 inhibitor	NOTCH agonist
COc1ccc(Nc2nc(NC(=O)Nc3ccc(Cl)cc3)n[nH]2)cc1	2.5	21.1	-0.2	96.4*	-0.3
Nc1nc(NCc2ccco2)n[nH]1	-7.1	90.2*	6.4	94.4*	-0.2
COCCOc1ccc(N=Cc2ccccc2O)cc1C(=O)O	-7.8	-20.3	1.1	10.5	3.1*
COc1ccc(Br)c(C(=O)/C(C#N)=C/c2ccc(N(C)C)cc2)c1	-7.6	24.1	7.6	-2.7	-0.2
O=[N+]([O-])c1cc(Cl)c(N2CCOCC2)cc1N1CCOCC1	-11.0	6.7	-3.6	-73.7	6.3*
O=C(Oc1ccccc1)c1cccnc1Oc1ccccc1	-11.6	-9.5	4.4	16.4	0.0
COc1ccc(Br)c(C(=O)/C(C#N)=N/Nc2ccc(F)cc2)c1	0.9	-0.4	36.8*	39.9	-0.8
Clc1ccc(OCOc2ccc(Cl)cc2)cc1	-35.3	-1.8	0.3	-43.2	-0.2
O=S(=O)(NCC1CCN(S(=O)(=O)c2ccccc2)CC1)c1cccs1	8.9	0.3	14.5	-51.2	-0.9
ON/C=N/c1nnc(C(F)(F)F)s1	18.7	-4.0	1.8	80.3*	-0.1
COC(=O)c1sccc1NNC(=O)CC#N	12.7	14.7	3.0	87.2*	0.1
O=C(CSc1ccccc1[N+](=O)[O-])NNC(=S)Nc1cccc(C(F)(F)F)c1	-15.4	2.6	12.7	-50.2	-0.3
O=[N+]([O-])c1cc(Cl)c(-n2cccc2)cc1N1CCCCC1	-0.1	2.9	0.6	-72.7	-0.3
Fc1cccc(-n2nnnc2-c2ccccc2Cl)c1	2.1	-7.2	6.6	15.8	-0.2
O=C(Nc1ccc(N2CCOCC2)cc1)c1ccc(-n2cccn2)cc1	-10.0	-8.6	-36.4	4.8	-0.9
O=c1[nH]c2ccccc2c(=O)n1CCSc1nc2ccccc2o1	4.6	-5.5	7.2	16.6	-0.3
O=C(Oc1ccccc1N1CCCCC1)c1ccco1	0.7	7.8	-2.0	82.8*	-5.5
O=C(Oc1ccccc1N1CCOCC1)c1cccs1	3.5	-1.0	1.0	98.3*	-0.3
Cc1nnsc1-c1n[nH]c(=S)n1C1CC1	11.2	98.8*	5.4	12.5	-0.1
CC(CCC(C)OC(=O)c1ccccc1C(=O)O)OC(=O)c1ccccc1C(=O)O (configuration not stated)	59.7*	-2.3	10.0	22.2	-0.2
Brc1ccc(-c2csc(Nc3ccncc3)n2)cc1	68.2*	-0.9	-1.4	-22.6	0.2
NNC(=O)CNC(=O)c1ccc(Br)cc1	22.8	-3.7	2.5	-20.5	-0.4
CC(=O)c1cc([N+](=O)[O-])c(Sc2ccc(Cl)cc2)s1	37.4	4.4	3.3	-89.2	-1.1
O=C(N/N=C/c1cc(Cl)cc(Cl)c1O)C(=O)Nc1ccc(Cl)c(Cl)c1	3.9	-1.3	-82.0	-65.8	4.1*
CC1(C)c2cc(O)ccc2OC1N1CCOCC1 (configuration not stated)	13.3	96.0*	5.0	85.3*	-0.2
SMILES	OPRK1 antag MB	Luminol counter	PME-1 Maybr inh	Nox1 inhibitor	NOTCH agonist
Nc1cnc(Sc2ccccc2)c(C(F)(F)F)c1	11.1	-0.5	4.0	-57.2	-0.3
Cn1c(=O)c2c(O)c(Cc3ccccc3)c(=O)n(C)c2n(C)c1=O	1.8	-2.2	-4.3	-29.2	-0.1
O=C(O)/C(=N/Nc1ccccc1O)c1ccccc1	8.3	-3.1	-0.2	83.2*	-0.2
CCCCNc1ccc2c3c(cccc13)C(=O)N(CCCC)C2=O	89.0*	4.7	13.7	-7.4	-0.4
Clc1ccc(-c2csc(Nc3ccccc3)n2)cc1	-10.6	4.4	3.0	-38.7	0.8
O=C(Nc1ccccc1N1CCCCC1)c1ccco1	-2.3	2.9	0.5	-9.2	-0.7
N#CCC(=O)NNC(=O)c1ccccc1Cl	-7.9	-0.1	2.0	-50.3	-0.2
Cc1nn(-c2ccccc2)c(C)c1C(=O)Oc1ccccc1	22.9	-2.0	0.3	16.3	-0.2
S=c1[nH]nc(CSc2nc(-c3ccccc3)cn2-c2ccccc2)n1-c1ccccc1	-17.7	2.3	3.4	-11.6	-0.4
COc1cc(C(=O)N(CCC#N)Cc2cccnc2)cc(OC)c1OC	5.0	-2.2	2.1	-77.9	0.0
N#CCC(=O)NNC(=S)Nc1ccccc1	1.4	17.9	1.7	89.5*	-0.4
Cc1ccc(CNC(=S)NCCO)cc1	0.3	3.3	0.1	-18.2	0.9
Nc1c(C(=O)N/N=C/c2ccc3c(c2)OCO3)sc2nnc(-c3ccccc3)c(-c3ccccc3)c12	79.9*	10.4	25.4	0.0	-0.3
S=C(Nc1ccc(Cl)cc1)Nc1ccc(-c2csnn2)cc1	-9.5	-19.0	7.5	3.1	0.1
Oc1[nH]c2ccccc2c1N=Nc1nc(-c2ccc(Br)cc2)cs1	14.9	12.3	13.8	-1.6	-0.3
O=C1c2ccc(Cl)c3c(N4CCSCC4)ccc(c23)C(=O)N1c1ccccc1	57.8*	-2.7	-0.1	9.9	-0.3
CNC(=O)n1nc(C)c(Cc2csc3ccc(Cl)cc23)c1C	-5.0	0.2	47.8*	-12.0	-0.2
Cc1nn(C)c(COC(=O)Nc2ccc(Cl)cc2)c1[N+](=O)[O-]	-6.6	2.6	0.4	-26.0	-0.2
CCC(C(N)=O)(c1ccccc1)c1ccc([N+](=O)[O-])cc1 (configuration not stated)	14.8	-3.8	6.2	35.9	-0.1
O=c1c2ccccc2c(=O)n2n1CC=CC2	-4.4	3.2	2.2	3.0	0.1
COc1ccccc1N1CCN(C(=O)C(C)N2CCCc3cc(C)ccc32)CC1 (configuration not stated)	38.5	-11.4	71.3*	10.9	-0.7
CC1=N/C(=C\c2ccc3c(c2)OCO3)C(=O)O1	-1.0	-1.0	9.6	-9.0	0.1
CSC(=CC(=O)c1ccc(Cl)cc1)SC	-5.3	-2.6	1.4	4.1	0.5
N#Cc1c(S/C=C(\O)c2cc3ccccc3o2)nc2c(c1C(F)(F)F)CCCC2	77.0*	-4.0	-1.9	13.5	0.5
CC(=O)Nc1ccc(Oc2cc(C#N)c(C#N)cc2Oc2ccc(NC(C)=O)cc2)cc1	-18.6	-12.3	5.7	-1.6	-0.4
SMILES	OPRK1 antag MB	Luminol counter	PME-1 Maybr inh	Nox1 inhibitor	NOTCH agonist
O=C(Oc1ccccc1N1CCOCC1)c1cccnc1Oc1ccccc1	-15.4	7.3	0.3	79.2*	1.3
O=c1c(=NO)c(=O)c2ccccc12	6.4	-6.9	4.5	0.0	2.3*
CC(=O)c1cc([N+](=O)[O-])c(SCc2ccc(Cl)cc2)s1	0.4	-5.0	31.9*	6.4	-0.5
COc1cc([N+](=O)[O-])c(OC)cc1SCC(=O)NNC(=S)Nc1ccc(F)cc1	16.0	83.0*	9.1	20.8	-0.2
N#Cc1cccc(C#N)c1Oc1ccc(N)cc1	94.1*	-4.7	2.1	7.7	-0.9
Cc1cc(C(=O)Nc2cc(C(F)(F)F)ccc2N2CCCC2)n(C)n1	2.6	4.1	0.1	-26.1	-0.1

Compound activity as filed in PubChem.
